# Screens (PubChem)
# A selection: hits, their analogues and other compounds. The true share with any hit is near 3%.
# KAT2A inh: blocks human GCN5L2 histone acetyltransferase | GCN5L2 HAT assay, ThioGlo1 CoA-SH fluorescence | Potency, µM (titrated, usually from 58.9 µM), without a hit: at the highest dose activity change, negative = inhibition, most hits filed as inhibitors | actives 0.21% (n = 390,000); also: % is scaled to controls: 0 for no effect and ±100 for the full control effect
# Target sequence (Q92830 whole entry, looked up): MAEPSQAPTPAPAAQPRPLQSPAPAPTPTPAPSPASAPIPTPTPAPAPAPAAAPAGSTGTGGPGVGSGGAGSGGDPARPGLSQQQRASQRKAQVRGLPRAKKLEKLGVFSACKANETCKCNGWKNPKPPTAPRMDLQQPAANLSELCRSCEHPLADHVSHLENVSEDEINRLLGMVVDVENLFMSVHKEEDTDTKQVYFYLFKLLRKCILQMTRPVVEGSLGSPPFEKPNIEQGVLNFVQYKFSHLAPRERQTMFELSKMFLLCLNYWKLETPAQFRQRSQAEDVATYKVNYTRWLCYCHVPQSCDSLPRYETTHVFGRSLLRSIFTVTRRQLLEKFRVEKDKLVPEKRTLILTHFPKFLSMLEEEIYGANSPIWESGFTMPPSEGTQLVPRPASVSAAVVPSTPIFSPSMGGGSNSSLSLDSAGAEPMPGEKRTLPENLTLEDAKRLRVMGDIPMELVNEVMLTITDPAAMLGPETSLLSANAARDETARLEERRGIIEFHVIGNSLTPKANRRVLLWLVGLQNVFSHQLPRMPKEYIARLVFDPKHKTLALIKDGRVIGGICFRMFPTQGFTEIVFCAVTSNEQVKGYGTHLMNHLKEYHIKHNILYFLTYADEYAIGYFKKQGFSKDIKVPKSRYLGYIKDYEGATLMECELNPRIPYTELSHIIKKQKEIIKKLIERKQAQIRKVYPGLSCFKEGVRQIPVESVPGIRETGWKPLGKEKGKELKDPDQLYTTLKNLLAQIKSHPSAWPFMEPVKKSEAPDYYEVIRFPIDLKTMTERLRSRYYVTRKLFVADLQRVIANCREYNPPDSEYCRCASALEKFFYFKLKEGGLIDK
#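 ThioGlo1-coupled HAT assay: 20nM GCN5L2, 70uM acetyl-CoA, 75uM H3(1-25) peptide, pH 7.5. Fluorescence read at 340/540nm at start and after 20 min at room temperature.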
# PLK1 PBD block: inhibitors of human PLK1 polo-box domain binding; P53350; Plk1 PBD binding of FITC phosphopeptide, fluorescence polarization; Potency, µM, without a hit: max response, negative = inhibition, most hits filed as inhibitors; actives 2.8% (n = 360,000); AID 720504; also: series mostly up to about 57 µM; % is scaled to controls: 0 for no effect and ±100 for the full control effect; nearly all actives have a fitted effect of over 65% in size
# PTAP TSG101 blk: blocks PTAP/TSG101 interaction to inhibit HIV-1 budding. Q99816. Fluorescence polarization, FITC-PTAP peptide / Tsg101 binding. Potency, µM (top dose mostly 115 µM), for inactives: at the highest dose activity change, negative = inhibition, usual class: inhibitors. 340,000 tested, under 10 active. AID 493005; active = well fitted inhibition curve with a large enough effect in the main read-out, with a control signal flat, not every such curve was filed as active; inconclusive = small, poorly fitted or top-dose-only effect, or effect the other way, or a change in a side signal; inactive = no such curve, though single readings can be large or run the other way; also: % of control where 0% means no effect
#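 Steps: Tsg101 binding domain dispensed (10 uM final), compounds pinned in DMSO, FITC-labeled PTAP-motif peptide added (50 nM final); after 20 min binding at room temperature, polarization measured.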
# USP1 inh: inhibitors of human USP1/UAF1 deubiquitinase. O94782. recombinant USP1/UAF1, Ub-Rhodamine cleavage fluorescence. Potency, µM (top dose mostly 57.1 µM), for inactives: at the highest dose activity change, negative = inhibition, hits mostly inhibitors. actives 0.23% (n = 390,000). AID 743255; also: % is scaled to controls: 0 for no effect and ±100 for the full control effect; nearly all actives have a fitted effect of over 60% in size
#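 1 nM enzyme complex + cpd, 15 min RT; start with Ub-Rho 150nM final; kinetic fluorescence ex 480/em 540, 6 reads q60 s. Buffer 50mM HEPES pH 7.8, 0.5mM EDTA, 0.1 mg/ml BSA, 1mM TCEP, 0.01% Tween-20.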
# VDR inhibitor: inhibitors of human vitamin D receptor; P11473; VDR-SRC2-3 peptide fluorescence polarization, 2 h; Potency, µM, for the others: max response, negative = inhibition, usual class: inhibitors; actives 0.93% (n = 400,000); AID 504847; also: % is scaled to controls: 0 for no effect and ±100 for the full control effect
#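 VDR–SRC2-3 interaction, FP format. Cmpds 23 nl via pintool, brief spin, 2 h ambient incubation.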
# Starred values were filed as active, the others as inactive; ? = inconclusive; / = no result given; [ ] = dose if it differs, or a comment. Unless noted, calls follow the shape of the dose curve; as a rule, active = well fitted curve in the direction sought with a large enough effect; inconclusive = small, poorly fitted or top-dose-only effect, or another doubt; inactive = no such curve, though single readings can be large; an effect the other way counts as inactive or inconclusive. Potency is read from the fitted curve at half-maximal effect.
SMILES,KAT2A inh,PLK1 PBD block,PTAP TSG101 blk,USP1 inh,VDR inhibitor
CC(C)ON([C@@H](C(=O)NO)C(C)C)S(=O)(=O)c1ccc(-c2ccccc2)cc1,?,/,/,/,-15%
CC(=O)N1c2ccc(S(=O)(=O)NCC3CCC(C(=O)N4CCCC(C)C4)CC3)cc2CC1C (stereo unspecified),-3%,21µM*,0%,-29%,?
COc1cc(OC)c(NC(=O)CCNC(=O)Cn2cnc3ccccc3c2=O)cc1Cl,-3%,13µM*,-2%,2%,-23%
O=C(O)COc1ccc(/C=C/C(=O)c2ccc3ccccc3c2)cc1,-7%,-29%,0%,-14%,28µM*
CCOC(=O)C1C(=O)CC(C)(O)C(C(=O)OCC)C1c1ccc(F)cc1 (stereo unspecified),-13%,1%,-15%,-13%,-3%
Oc1ccc(N=Nc2ccccc2)o1,-5%,?,-1%,-20%,89µM*
Cc1ccc(Oc2ccccc2/C=N/O)cc1,-19%,3.4µM*,-1%,-6%,-17%
CCOC(=O)C1CCC(CN(Cc2cccc(Br)c2)S(=O)(=O)c2ccc(C)cc2)CC1 (stereo unspecified),-4%,/,/,-13%,-4%
COc1ccc(NC(=O)c2cc(CN3C(=O)c4ccccc4C3=O)ccc2OC)cn1,-6%,27µM*,1%,-12%,-12%
CCOc1ccc(-n2ccnc2SCC(=O)Nc2cccc3ccccc23)cc1,-8%,/,/,5%,10%
Cc1ccc(-c2nc3ccccc3[nH]2)cc1NC(=O)c1ccc2c(c1)OCO2,4%,-7%,-3%,-14%,-2%
CCOc1ccc(NC(=O)CN2CCN(CC(=O)c3ccc(OC)c(OC)c3)CC2)cc1,-5%,19µM*,2%,-11%,-29%
O=C(Cn1sc2ccccc2c1=O)Nc1ccc(Cl)cc1,/,5.3µM*,/,?,/
O=C(CSc1ccc(F)cc1)NCCSc1ccccc1,4%,-4%,2%,-15%,16%
CCCSc1nc2c(c(=O)[nH]1)C(c1ccc(O)c(OCC)c1)CC(=O)N2 (stereo unspecified),-9%,/,/,-3%,17%
O=[N+]([O-])c1ccc(/C=N/n2c(COc3ccccc3)n[nH]c2=S)cc1,29%,?,-6%,-18%,-14%
C[C@H]1CN(c2ccc(Br)cc2)C(=O)[C@@H]1CC(=O)Nc1ccccc1,/,-7%,/,-22%,/
CCCOC(=O)c1c(NC(=O)C2C3C=CC(C3)C2C(=O)O)sc2c1CCC(C)C2 (stereo unspecified),0%,5.3µM*,-8%,-16%,?
COc1ccccc1NC(=O)c1ccc(NC(=O)CSc2n[nH]c(N)n2)cc1,-5%,30µM*,-5%,-26%,-18%
CCC(CC)C(=O)Nc1cccc(/C(C)=N/NC(=O)c2ccccc2Cl)c1,-9%,27µM*,-1%,-27%,8%
COc1ccc(NS(=O)(=O)c2ccc(NC(C)=O)cc2)c(OC)c1,-5%,24µM*,1%,4%,?
CCN(CC)C(=O)CSc1nc2c(sc(=S)n2-c2ccccc2)c(=O)n1-c1ccc(OC)cc1OC,0%,3µM*,-9%,-26%,25µM*
Cc1noc(C)c1CSCC(=O)Nc1cc(Cl)ccc1N1CCOCC1,-17%,0%,/,-6%,-1%
Nc1nc(Cl)nc2ccc(Br)cc12,0%,17µM*,0%,-17%,-17%
O=C(O)COc1ccccc1C=NNc1ccc([N+](=O)[O-])cc1S(=O)(=O)Nc1ccc(Cl)cc1,?,24µM*,-5%,?,?
SMILES,KAT2A inh,PLK1 PBD block,PTAP TSG101 blk,USP1 inh,VDR inhibitor
COc1ccccc1C(=O)OCc1cc(=O)n2nc(C3CCCCC3)sc2n1,-7%,/,/,?,-8%
CCn1nc(C)cc1C(=O)N1CCCC(Nc2ccc(F)c(F)c2)C1 (stereo unspecified),-4%,0%,-1%,-7%,-13%
O=C(c1ccc(=O)[nH]c1)N1CCCc2ccccc21,-18%,-2%,-11%,-13%,-2%
CC(CCc1ccccc1)NC(=O)CN1CCc2ccccc2C1 (stereo unspecified),-2%,27µM*,-5%,-4%,-16%
CCc1ccc(C(=O)Nc2cccc(-c3nc4cc(C(C)C)ccc4o3)c2)cc1,-3%,/,/,-24%,8%
O=C(Cc1ccccc1)Nc1ccc(Cl)cn1,-18%,-25%,-1%,3%,1%
CC1(C(=O)NS(=O)(=O)c2ccc(Br)cc2)CCN1C(=O)Cc1cccs1 (stereo unspecified),/,-5%,/,/,/
O=C(Nc1ccc(C(=O)O)cc1)/C(=C\c1ccco1)NC(=O)c1ccc(Br)cc1,/,-3%,/,-11%,/
CCOc1ccccc1CNC(=O)CCCN1C(=O)CCn2nc(-c3cccn3C)cc21,-6%,/,/,-22%,6%
CCCCCCn1c(=O)n2n(c1=O)[C@@H]1CN(S(=O)(=O)c3ccc(C)cc3)C[C@]1(O)[C@@H](OC(=O)NCc1ccc(OC)c(OC)c1)C2,/,-21%,/,-24%,/
CCOc1ccccc1C=Nc1ccccc1C(=O)Nc1ccccc1,-5%,-6%,-1%,-7%,25µM*
COc1ccc(NC(=O)CS(=O)(=O)c2ccc(Br)cc2)cc1,-1%,-6%,-6%,-14%,6%
NC(=O)c1c(NC(=O)c2cccs2)sc2c1CCCCCC2,-8%,-22%,-2%,-10%,-4%
Cc1ccc(C)c(N2CCN(S(=O)(=O)c3ccc(C(=O)N(C)C)s3)CC2)c1,-1%,/,/,-12%,14%
CCOC(=O)N1CCc2c(sc(NCc3cccc(F)c3)c2C(=O)Nc2ccc(OCC)cc2)C1,-14%,/,/,-8%,-25%
O=C(CC(Nc1ccccc1Cl)C(=O)O)c1ccccc1 (stereo unspecified),14%,-25%,-3%,-13%,25µM*
COc1cc(/C=N/O)ccc1Oc1ccc([N+](=O)[O-])cc1[N+](=O)[O-],?,-28%,-4%,-14%,-10%
COc1cccc(C2C(C(=O)Nc3ccccc3OC)=C(C)Nc3nc4ccccc4n32)c1 (stereo unspecified),-10%,/,/,?,-12%
COc1ccc(NC(=O)N2CCc3c(sc4c3CCCC4)C2c2ccccc2OC)cc1 (stereo unspecified),-3%,/,/,-20%,10%
COc1cc2c(cc1OC)C1O[C@](CCCCN3C(=O)c4ccccc4C3=O)(C2)OC2=C1C(=O)CC(C)(C)C2,-8%[12.7 µM],/,/,/,/
CCCc1nc2c(s1)CCc1onc(-c3ccc(Br)cc3)c1-2,/,15µM*,-3%,-2%,?
O=C(Cn1nc(C(=O)O)c2ccccc2c1=O)c1cc(F)ccc1F,-10%,17µM*,-1%,-21%,?
COc1cccc(-c2nc(-c3ccccn3)no2)c1OC,1%,7.5µM*,-1%,-2%,-4%
